The source of these data is the supplement of paper PMC10849652.

Of roughly 8,800 targets only a part is listed; those with a hit were picked by preference. About 0.5% of all pairs of compound and target were hits. A number with no mark means an inactive call.

Sequence of UniProt P10620 (P10620 whole entry, looked up): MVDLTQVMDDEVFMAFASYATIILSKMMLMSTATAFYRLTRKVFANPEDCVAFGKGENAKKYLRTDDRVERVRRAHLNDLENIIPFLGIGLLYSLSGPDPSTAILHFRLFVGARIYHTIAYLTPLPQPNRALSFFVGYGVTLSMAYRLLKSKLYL
Sequence of UniProt Q9UBB5 (Q9UBB5 whole entry, looked up): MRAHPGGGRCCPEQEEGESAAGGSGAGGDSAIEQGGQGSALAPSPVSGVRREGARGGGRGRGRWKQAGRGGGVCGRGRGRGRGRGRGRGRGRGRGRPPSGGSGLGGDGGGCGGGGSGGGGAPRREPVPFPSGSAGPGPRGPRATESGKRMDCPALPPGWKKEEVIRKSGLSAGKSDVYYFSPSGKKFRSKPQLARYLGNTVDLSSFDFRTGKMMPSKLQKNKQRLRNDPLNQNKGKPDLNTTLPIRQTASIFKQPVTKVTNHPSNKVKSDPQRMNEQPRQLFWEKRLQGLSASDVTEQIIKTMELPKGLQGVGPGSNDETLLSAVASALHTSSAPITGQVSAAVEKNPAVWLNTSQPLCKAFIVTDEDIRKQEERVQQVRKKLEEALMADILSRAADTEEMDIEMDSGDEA
Sequence of UniProt Q9BVC4 (Q9BVC4 whole entry, looked up): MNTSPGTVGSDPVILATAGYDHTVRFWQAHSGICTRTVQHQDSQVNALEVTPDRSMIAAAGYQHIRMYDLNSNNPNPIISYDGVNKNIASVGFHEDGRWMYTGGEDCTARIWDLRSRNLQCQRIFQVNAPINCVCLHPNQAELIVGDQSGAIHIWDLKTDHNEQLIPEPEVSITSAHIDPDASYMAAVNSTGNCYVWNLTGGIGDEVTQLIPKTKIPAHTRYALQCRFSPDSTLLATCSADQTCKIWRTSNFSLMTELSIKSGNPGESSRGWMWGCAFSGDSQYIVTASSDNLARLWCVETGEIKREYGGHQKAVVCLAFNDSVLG
Sequence of UniProt Q00013 (Q00013 whole entry, looked up): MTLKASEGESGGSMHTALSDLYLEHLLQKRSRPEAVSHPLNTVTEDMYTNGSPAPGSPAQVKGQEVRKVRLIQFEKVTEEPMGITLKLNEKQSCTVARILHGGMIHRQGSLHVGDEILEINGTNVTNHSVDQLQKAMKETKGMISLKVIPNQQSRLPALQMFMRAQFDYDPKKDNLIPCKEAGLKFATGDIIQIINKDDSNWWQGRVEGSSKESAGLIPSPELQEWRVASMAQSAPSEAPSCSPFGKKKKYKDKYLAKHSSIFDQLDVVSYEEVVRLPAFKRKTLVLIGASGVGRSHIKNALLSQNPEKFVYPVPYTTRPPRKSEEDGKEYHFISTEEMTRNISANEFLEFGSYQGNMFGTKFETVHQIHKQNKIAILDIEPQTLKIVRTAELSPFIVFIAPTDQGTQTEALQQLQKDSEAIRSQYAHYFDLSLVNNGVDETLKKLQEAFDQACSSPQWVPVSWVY
Sequence of UniProt Q9P2J5 (Q9P2J5 whole entry, looked up): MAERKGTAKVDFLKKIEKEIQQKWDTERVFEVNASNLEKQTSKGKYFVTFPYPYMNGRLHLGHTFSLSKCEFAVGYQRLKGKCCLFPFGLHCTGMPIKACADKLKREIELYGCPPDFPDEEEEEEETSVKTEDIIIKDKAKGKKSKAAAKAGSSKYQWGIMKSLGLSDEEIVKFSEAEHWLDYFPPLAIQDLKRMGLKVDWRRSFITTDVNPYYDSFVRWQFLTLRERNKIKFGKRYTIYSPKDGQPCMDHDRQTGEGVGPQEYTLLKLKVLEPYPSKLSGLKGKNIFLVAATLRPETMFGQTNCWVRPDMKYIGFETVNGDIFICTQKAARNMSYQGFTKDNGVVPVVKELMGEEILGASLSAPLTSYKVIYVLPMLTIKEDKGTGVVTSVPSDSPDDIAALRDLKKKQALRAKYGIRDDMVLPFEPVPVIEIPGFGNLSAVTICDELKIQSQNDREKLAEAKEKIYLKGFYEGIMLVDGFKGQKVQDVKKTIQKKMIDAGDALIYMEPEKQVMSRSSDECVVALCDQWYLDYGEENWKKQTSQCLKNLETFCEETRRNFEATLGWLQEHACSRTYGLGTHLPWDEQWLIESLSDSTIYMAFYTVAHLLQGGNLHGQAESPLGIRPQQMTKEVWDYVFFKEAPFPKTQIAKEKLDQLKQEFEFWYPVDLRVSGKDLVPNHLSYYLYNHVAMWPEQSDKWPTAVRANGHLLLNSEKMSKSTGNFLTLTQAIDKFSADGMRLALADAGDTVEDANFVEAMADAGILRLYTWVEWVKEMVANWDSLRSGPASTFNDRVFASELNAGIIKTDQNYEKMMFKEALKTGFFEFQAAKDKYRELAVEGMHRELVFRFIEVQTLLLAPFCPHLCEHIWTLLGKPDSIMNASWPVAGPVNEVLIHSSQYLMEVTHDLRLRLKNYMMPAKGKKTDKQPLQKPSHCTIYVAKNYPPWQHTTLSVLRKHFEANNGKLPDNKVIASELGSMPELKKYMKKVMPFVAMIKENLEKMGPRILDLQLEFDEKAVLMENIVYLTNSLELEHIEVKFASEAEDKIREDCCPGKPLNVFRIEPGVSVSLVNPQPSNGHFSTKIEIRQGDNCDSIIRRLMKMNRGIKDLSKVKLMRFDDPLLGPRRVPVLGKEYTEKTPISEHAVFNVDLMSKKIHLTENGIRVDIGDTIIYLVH
Sequence of UniProt Q71F56 (Q71F56 whole entry, looked up): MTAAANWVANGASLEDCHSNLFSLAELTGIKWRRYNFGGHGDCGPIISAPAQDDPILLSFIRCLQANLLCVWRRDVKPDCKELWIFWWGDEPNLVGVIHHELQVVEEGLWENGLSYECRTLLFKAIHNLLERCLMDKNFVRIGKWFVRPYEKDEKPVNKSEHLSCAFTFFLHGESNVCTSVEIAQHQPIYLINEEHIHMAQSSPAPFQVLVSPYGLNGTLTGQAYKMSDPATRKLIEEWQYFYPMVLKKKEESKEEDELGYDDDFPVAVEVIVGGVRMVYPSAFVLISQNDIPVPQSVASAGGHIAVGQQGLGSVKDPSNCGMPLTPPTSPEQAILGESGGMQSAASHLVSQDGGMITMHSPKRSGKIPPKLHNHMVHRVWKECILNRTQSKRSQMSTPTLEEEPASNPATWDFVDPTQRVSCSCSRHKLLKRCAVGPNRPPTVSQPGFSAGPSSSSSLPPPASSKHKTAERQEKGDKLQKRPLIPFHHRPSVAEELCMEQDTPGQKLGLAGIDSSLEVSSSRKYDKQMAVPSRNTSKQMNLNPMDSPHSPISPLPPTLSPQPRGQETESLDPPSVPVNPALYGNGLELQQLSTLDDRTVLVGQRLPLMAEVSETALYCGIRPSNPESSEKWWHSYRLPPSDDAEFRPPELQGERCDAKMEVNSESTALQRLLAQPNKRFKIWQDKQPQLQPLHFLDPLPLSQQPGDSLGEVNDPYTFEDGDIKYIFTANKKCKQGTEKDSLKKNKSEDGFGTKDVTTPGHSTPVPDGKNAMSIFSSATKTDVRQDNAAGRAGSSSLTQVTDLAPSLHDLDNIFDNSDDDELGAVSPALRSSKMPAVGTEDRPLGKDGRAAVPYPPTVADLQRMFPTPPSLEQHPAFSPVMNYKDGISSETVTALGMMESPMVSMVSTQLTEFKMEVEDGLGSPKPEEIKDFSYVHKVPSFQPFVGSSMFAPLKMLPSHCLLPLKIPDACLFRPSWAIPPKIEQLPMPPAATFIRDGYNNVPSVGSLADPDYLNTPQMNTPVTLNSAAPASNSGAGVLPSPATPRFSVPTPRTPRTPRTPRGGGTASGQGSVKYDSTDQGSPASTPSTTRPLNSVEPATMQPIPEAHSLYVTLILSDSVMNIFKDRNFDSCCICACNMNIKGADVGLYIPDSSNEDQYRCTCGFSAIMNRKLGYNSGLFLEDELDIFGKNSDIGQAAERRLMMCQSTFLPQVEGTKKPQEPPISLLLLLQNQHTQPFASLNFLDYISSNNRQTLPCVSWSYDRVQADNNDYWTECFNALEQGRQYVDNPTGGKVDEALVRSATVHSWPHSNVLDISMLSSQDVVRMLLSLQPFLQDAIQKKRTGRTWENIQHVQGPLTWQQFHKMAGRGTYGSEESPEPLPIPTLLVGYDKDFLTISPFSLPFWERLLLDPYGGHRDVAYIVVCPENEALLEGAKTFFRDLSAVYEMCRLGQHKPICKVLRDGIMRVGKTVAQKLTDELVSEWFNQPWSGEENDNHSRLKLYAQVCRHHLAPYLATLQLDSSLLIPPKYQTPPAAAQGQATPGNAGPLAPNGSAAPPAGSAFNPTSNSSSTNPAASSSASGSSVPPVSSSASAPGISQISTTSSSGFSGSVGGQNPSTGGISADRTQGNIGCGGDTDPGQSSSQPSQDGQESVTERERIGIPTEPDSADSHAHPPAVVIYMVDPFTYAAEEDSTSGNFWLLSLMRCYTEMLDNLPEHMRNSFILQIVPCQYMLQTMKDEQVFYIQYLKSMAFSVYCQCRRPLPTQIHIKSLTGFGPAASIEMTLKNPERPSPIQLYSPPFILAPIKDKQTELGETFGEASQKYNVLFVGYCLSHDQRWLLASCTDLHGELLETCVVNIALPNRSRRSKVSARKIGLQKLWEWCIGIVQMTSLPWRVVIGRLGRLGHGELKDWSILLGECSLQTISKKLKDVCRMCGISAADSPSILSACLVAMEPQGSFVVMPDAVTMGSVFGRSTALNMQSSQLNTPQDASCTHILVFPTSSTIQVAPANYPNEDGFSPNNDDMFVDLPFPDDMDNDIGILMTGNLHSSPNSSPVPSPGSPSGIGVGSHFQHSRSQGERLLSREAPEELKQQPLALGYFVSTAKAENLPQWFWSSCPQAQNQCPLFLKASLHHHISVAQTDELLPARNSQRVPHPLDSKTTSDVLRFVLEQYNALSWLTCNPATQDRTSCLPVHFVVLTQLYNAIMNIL
Sequence of UniProt Q9NZL9 (Q9NZL9 whole entry, looked up): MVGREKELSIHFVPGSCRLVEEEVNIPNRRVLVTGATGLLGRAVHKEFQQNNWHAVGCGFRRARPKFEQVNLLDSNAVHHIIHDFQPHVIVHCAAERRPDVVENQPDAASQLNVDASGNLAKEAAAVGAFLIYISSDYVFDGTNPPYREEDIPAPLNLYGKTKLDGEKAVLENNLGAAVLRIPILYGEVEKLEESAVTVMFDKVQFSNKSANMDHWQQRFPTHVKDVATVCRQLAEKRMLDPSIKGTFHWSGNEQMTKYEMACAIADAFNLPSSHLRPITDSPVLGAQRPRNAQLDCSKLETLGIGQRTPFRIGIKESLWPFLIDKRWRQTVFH

Compound in the test: CNc1nc(-c2ccc3c(N)n[nH]c3c2)cc(N2C[C@@H](C(=O)NC3CCCCC3)CC[C@H]2C)n1
Put plainly: log2 fold change, soluble protein after heating vs DMSO (PISA); higher = thermal stabilisation; K562 lysate, 10 uM; active = over 0.2 and 3.5 SD of the protein, either way, in both replicates (recomputed). In outline: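 Following dounce homogenisation of K562 pellets in PBS pH 7.4 with 1 mM MgCl2, crude extract at 1 mg/mL protein was incubated for 30 min with 10 μM compound. Aliquots were then heated for 3 min over 48°C-58°C and pooled, NP-40 was added to 0.5% at 4°C, and soluble protein was recovered as the supernatant at 21,000xg for 90 min. Channel-sum-equalised TMTpro 16plex LC-MS/MS quantified this protein. Each value, from duplicates, is a log-two fold change in thermal stability relative to solvent controls.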
In the case of LARS2 (UniProt Q15031), the log2 fold change is -0.088.

For LYSMD3 (UniProt Q7Z3D4), the log2 fold change is 0.092.

Turning to MARK3 (UniProt P27448), the log2 fold change was 0.113.

Take MAP2K2 (UniProt P36507): the log2 fold change was 0.015.

On to MAD2L1BP isoform 3 (UniProt Q15013), for which the log2 fold change was -0.012.

As to MOCS1 isoform 8 (UniProt Q9NZB8), the log2 fold change is -0.105.

LRRC40 (UniProt Q9H9A6): the log2 fold change was -0.012.

In the case of MPZL1 (UniProt O95297), the log2 fold change was 0.028.

In the case of MON2 isoform 5 (UniProt Q7Z3U7), the log2 fold change was -0.014.

Regarding LLGL1 (UniProt Q15334), the log2 fold change was -0.034.

On to MRPL10 isoform 2 (UniProt Q7Z7H8), for which the log2 fold change is 0.074.

Take LIMS1 isoform 3 (UniProt P48059): the log2 fold change is 0.02.

Consider MED12 isoform 2 (UniProt Q93074), for which the log2 fold change was -0.041.

As for METTL7A (UniProt Q9H8H3), the log2 fold change was 0.041.

With MED17 (UniProt Q9NVC6), the log2 fold change was -0.019.

Turning to LSM8 (UniProt O95777), the log2 fold change is -0.028.

For the target MFF isoform 2 (UniProt Q9GZY8), the log2 fold change is 0.024.

On to LARS (UniProt Q9P2J5), for which the log2 fold change was -0.054.

Regarding MAPK9 (UniProt P45984), the log2 fold change was 0.006.

As to MED13L (UniProt Q71F56), the log2 fold change was -0.004.

Regarding MACROD1 (UniProt Q9BQ69), the log2 fold change is 0.015.

In the case of MRPL46 (UniProt Q9H2W6), the log2 fold change was 0.058.

As for MGST1 (UniProt P10620), the log2 fold change was 0.038.

For the target MGAT5 (UniProt Q09328), the log2 fold change is -0.026.

For MAT2B (UniProt Q9NZL9), the log2 fold change is -0.01.

As to MCMBP (UniProt Q9BTE3), the log2 fold change is -0.003.

For the target MICB, A0A140T979, the log2 fold change is 0.084.

Take LSS (UniProt P48449): the log2 fold change was 0.021.

With MORF4L1 isoform 2 (UniProt Q9UBU8), the log2 fold change is 0.247 (active).

With MAPKAPK3 (UniProt Q16644), the log2 fold change is -0.11.

Take KPNA4 (UniProt O00629): the log2 fold change is 0.008.

As for LIG3 (UniProt P49916), the log2 fold change was -0.002.

Take MAP4 (UniProt E7EVA0): the log2 fold change was 0.037.

For MLST8 (UniProt Q9BVC4), the log2 fold change is -0.059.

On to LSG1 (UniProt Q9H089), for which the log2 fold change is -0.077.

For the target MPP1 (UniProt Q00013), the log2 fold change was 0.01.

On to LRWD1 (UniProt Q9UFC0), for which the log2 fold change was -0.051.

Turning to MBD2 (UniProt Q9UBB5), the log2 fold change was 0.083.

On to MCU (UniProt Q8NE86), for which the log2 fold change is -0.067.
